# This is a sample that favours compounds with a hit; in the whole collection about 1.2% have one here.
# mIDH1 inhibitor: blocks human mutant IDH1 R132H enzyme | O75874 | IDH1-R132H enzyme, NADPH consumption, diaphorase/resazurin fluorescence | Potency, µM (doses to about 76.6 µM), for the others: at the highest dose activity change, negative = inhibition, actives largely listed as inhibitors | actives 0.093% (n = 390,000); further: potency means the concentration at half of the fitted maximal effect; on the % scale 0 is the no-effect control and ±100 the full control effect; nearly all actives have a fitted effect of over 65% in size
#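 IDH1-R132H (0.5 ug/mL) preincubated 30 min with compound, then NADPH (0.016 mM) and alpha-KG (2 mM) added; 80 min at RT, pH 7.5. Remaining NADPH coupled via diaphorase/resazurin to fluorescence (540/590 nm); concentration-response curves normalized to no-enzyme control.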
# KCNH2 WT inh: blocks the wildtype human KCNH2 potassium channel | Q12809 | activity change, % at 1.84 µM | U2OS, BacMam KCNH2, thallium flux FluxOr; stronger effect = lower value | actives 0.37% (n = 340,000);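 active means maximum activity change below -70%; inconclusive means maximum activity change between -70% and -50%; inactive means maximum activity change above -50%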; further: on the % scale 0 is the no-effect control and ±100 the full control effect
#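 U2OS cells were transduced with wild-type KCNH2 virus (2.03 x 10^8 / mL) for 4 h at room temperature, then cultured overnight at 37 C. Thallium flux was read with FluxOr dye. Rate constants were normalized to DMSO controls.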
# Apoferritin bind: candidate novel general anesthetic via apoferritin binding | P02791 | apoferritin/1-aminoanthracene competitive binding, fluorescence | Potency, µM (series often up to 77.5 µM), without a hit: top-dose activity change, negative = displacement, actives largely listed as inhibitors | actives 0.074% (n = 350,000) | AID 485281; further: potency means the concentration at half of the fitted maximal effect; on the % scale 0 is the no-effect control and ±100 the full control effect; nearly all actives have a fitted effect of over 20% in size
#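 10 uM apoferritin + 50% sat. 1-AMA, PBS; cpd 10 min RT; Ex380/Em535 endpoint; normalized to free probe vs complex; 4-param Hill fit; propofol titration as pos. ctrl.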
# KCNH2 3.1 inh: blocks the human KCNH2 3.1 channel isoform. U2OS KCNH2 3.1, thallium flux FluxOr; stronger effect = lower value. activity change, % (tested at about 1.8 µM). actives 0.95% (n = 340,000);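 active means maximum activity change below -70%; inconclusive means maximum activity change from -70% to -50%; inactive means maximum activity change above -50%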;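 further: thallium influx rate constant from kinetic fluorescence after stimulation buffer; on the % scale 0 is the no-effect control and ±100 the full control effect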
#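 Normalized rate constant (relative to positive and negative DMSO controls) derived from a 2 min kinetic fluorescence read after stimulation; U2OS cells expressing the 3.1 isoform via virus at 1.77 x 10^8 /mL.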
# ASM inhibitor: inhibitors of human secretory acid sphingomyelinase; placental ASM, HMU-PC fluorogenic substrate, 60 min; actives 0.006% (n = 340,000); P17405; Potency, µM (series often up to 57.5 µM), for inactives: at the top dose activity change, negative = inhibition, actives largely listed as inhibitors; further: potency means the concentration at half of the fitted maximal effect
#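 Fluorogenic HMU-PC substrate (9 uM final) is turned over by placental ASM in 60 min at 37 C after a 10 min compound preincubation. Reaction ended by alkaline stop (pH 10), with fluorescence read at 386/447 nm.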
# Starred values were filed as active, the others as inactive; i = inactive; ? = inconclusive; . = no result shown. Unless noted, the call rests on the fitted dose curve; in most records, active means well fitted inhibition curve with a large enough effect; inconclusive means small, poorly fitted or top-dose-only effect; inactive means no such curve, though single readings can be large or run the other way.
SMILES,mIDH1 inhibitor,KCNH2 WT inh,Apoferritin bind,KCNH2 3.1 inh,ASM inhibitor
Cc1cccc(C)c1-n1nnnc1S(=O)(=O)Cc1ccccc1Cl,6%,-8,?,-94*,-1%
CN(C)CC(O)COC(c1ccc(Cl)cc1)c1ccc(Cl)cc1 (centres undefined),6%,-43,-7%,-88*,1%
O=[N+]([O-])c1cccc(-c2nnc(C3CC3)o2)c1,-9%,-16,9%,-3,-5%
C/C(=N\NC(=O)c1c(Cl)c(C)nn1C)c1cccc(NC(=O)COc2ccc(Cl)cc2)c1,0%,-1,-10%,-82*,-11%
CCOC(=O)NC(=O)/C(C#N)=C\NNc1ncc(C(F)(F)F)cc1Cl,-7%,-71*,-3%,10,3%
Cc1nc2ccc(Cl)cc2nc(C)/c1=N\O,-1%,-9,-21%,-92*,-2%
Cc1ccc(-c2nn3c(C)nnc3s2)cc1N,11%,-289*,-11%,12,14%
O=C(O)CC/C(=N\NC(=O)c1ccncc1)c1ccccc1,-4%,-134*,0%,-161*,-5%
COc1ccc(CNC(=O)c2cnn3c(C)c(Cc4ccc(F)cc4)c(C)nc23)cc1,10%,.,-2%,.,.
O=C(CN1C=NS(=O)(=O)c2ccccc21)Nc1ccc(Br)cc1,8%,.,-6%,.,.
O=[N+]([O-])c1ccc(OCC(O)CN2CCN(c3ccccc3F)CC2)cc1 (centres undefined),5%,-76*,-13%,-97*,-2%
CC(/C=N/NC(=O)CN1CCN(Cc2ccc(Cl)cc2)CC1)=C\c1ccco1,-2%,-29,-8%,-74*,6%
CC(C)C[C@H]1CN=C(Nc2ccccc2)N1CC1CCC(C)CC1 (some centres undefined),0%,12,-11%,-83*,-1%
CCCC(=O)Nc1ccc(-c2ccc(NC(=O)CCC)cc2)cc1,4%,-12,14%,5,3%
c1coc(CNc2c3c(nc4ncnn24)CCCC3)c1,3%,2,-9%,-18,5%
CCn1cc(C(=O)Nc2ccc(Cl)cc2Cl)cn1,8%,2,.,25,4%
COc1cc(OC)cc(C2=Nn3c(nnc3-c3ccccc3O)SC2)c1,.,.,-20%,.,.
NS(=O)(=O)c1ccc(N2CCN(S(=O)(=O)Cc3ccccc3)CC2)nc1,0%,-5,.,16,1%
CC(=O)Nc1ccc(S(=O)(=O)N2CCc3ccccc3C2)cc1,-7%,-4,-14%,16,-1%
CCCCc1nnc(SCc2cc(=O)c3cc(C(=O)OCC)ccc3[nH]2)n1C,4%,.,-2%,.,.
O=C(O)CCc1cc(I)c(O)c(I)c1,.,.,-5%,.,.
COc1ccc(CNCCC(c2ccccc2)c2ccc(OC(C)C)cc2)cc1OC (centres undefined),-10%,?,?,?,-3%
CC(c1nccs1)N(C)C(=O)CCc1nnc(-c2ccc(-c3ccccc3)cc2)o1 (centres undefined),-9%,-138*,-24%,-161*,-2%
CS(=O)(=O)c1cccc(C(=O)OCCCC(=O)c2ccccc2)c1,-4%,-7,.,-7,-3%
CC(=O)Nc1sc(/C(C#N)=C\c2cccc(Cl)c2)nc1-c1ccc(C)cc1,-2%,-46,-9%,-70*,5%
Cc1ccc(NC(=O)CSc2nc3ccccc3c(=O)n2CCCN2CCCCC2)cc1Cl,11%,-15,?,-74*,-9%
COc1ccc(CN2CCC(C(=O)c3cccc(Cl)c3)CC2)cc1,6%,?,-10%,-108*,0%
O=C(Nc1ccccc1N1CCN(C(=O)c2ccc(Cl)cc2)CC1)c1cc2ccccc2o1,3%,6,-3%,?,-8%
